In PubChem BioAssay AID1159580 (chemical genetic matrix, 2015):
Several values for one entry are separate records, joined by “and”; a condition that tells them apart may be missing. Identical values can stand only once. Screen size: about 5,500 compounds; about 2,000 (36%) were called active. Roughly 18% stayed inconclusive and do not appear here. Rule as the data show it: active = normalized growth mostly below about 0.91 (no sharp cut-off); inconclusive = no clear call, values can overlap the other calls; inactive = mostly above about 0.92. The list shows a part of the results.

Experiment: chemical genetic growth profiling, strain panel (AID 1159580);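 also: tested at 20 µM; growth read once vehicle control cultures reached saturation at 30 °C; 1 = growth at the plate median or of vehicle wells; lower values mean less growth of the strain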
Conditions: S. cerevisiae deletion strains, growth OD

Measured: normalized growth

COC(=O)C1=CO[C@@H](O[C@@H]2O[C@H](CO)[C@@H](O)[C@H](O)[C@H]2O)[C@@H]2[C@@H](C)[C@@H](O)C[C@H]12
inactive: locus YAL013W, strain DEP1, stronger effect = lower value 1 | locus YAL021C, strain ccr4, stronger effect = lower value 0.973 | locus YAL026C, strain drs2, stronger effect = lower value 1.01 | locus YAL030W, strain snc1, stronger effect = lower value 0.996 | locus YBL061C, strain skt5, stronger effect = lower value 0.999 | locus YBR009C, strain hhf1, stronger effect = lower value 0.998 | locus YBR021W, strain FUR4, stronger effect = lower value 1.02 | locus YBR023C, strain chs3, stronger effect = lower value 0.994 | locus YBR171W, strain sec66, stronger effect = lower value 1 | locus YBR229C, strain ROT2, stronger effect = lower value 1.01 | locus YBR231C, strain swc5, stronger effect = lower value 1.01 | locus YBR279W, strain paf1, stronger effect = lower value 0.989 | locus YCL011C, strain gbp2, stronger effect = lower value 0.997 | locus YCL016C, strain dcc1, stronger effect = lower value 0.979 | locus YCL029C, strain bik1, stronger effect = lower value 0.989 | locus YCL061C, strain MRC1, stronger effect = lower value 0.973 | locus YCL069W, strain vba3, stronger effect = lower value 0.999 | locus YCR088W, strain abp1, stronger effect = lower value 0.998 | locus YDL005C, strain med2, stronger effect = lower value 0.989 | locus YDL035C, strain GPR1, stronger effect = lower value 1.02 | locus YDL040C, strain nat1, stronger effect = lower value 1 | locus YDL074C, strain BRE1, stronger effect = lower value 1 | locus YDL101C, strain DUN1, stronger effect = lower value 0.996 | locus YDL134C, strain PPH21, stronger effect = lower value 1.08 | locus YDL185W, strain tfp1, stronger effect = lower value 0.967 | locus YDL192W, strain arf1, stronger effect = lower value 1 | locus YDR001C, strain nth1, stronger effect = lower value 1 | locus YDR069C, strain doa4, stronger effect = lower value 0.998 | locus YDR101C, strain arx1, stronger effect = lower value 0.977 | locus YDR137W, strain rgp1, stronger effect = lower value 1 | locus YDR150W, strain NUM1, stronger effect = lower value 0.993 | locus YDR159W, strain sac3, stronger effect = lower value 0.998 | locus YDR162C, strain NBP2, stronger effect = lower value 1.01 | locus YDR195W, strain ref2 0.989 | locus YDR297W, strain sur2, stronger effect = lower value 0.996 | locus YDR318W, strain mcm21, stronger effect = lower value 1.01 | locus YDR334W, strain swr1, stronger effect = lower value 1.01 | locus YDR335W, strain msn5, stronger effect = lower value 0.995 | locus YDR388W, stronger effect = lower value 0.995 | locus YDR392W, strain spt3, stronger effect = lower value 0.891 | locus YDR502C, strain sam2, stronger effect = lower value 1.01 | locus YEL003W, strain gim4, stronger effect = lower value 1.02 | locus YEL037C, strain rad23, stronger effect = lower value 1.01 | locus YEL061C, strain CIN8 (second series), stronger effect = lower value 1 | locus YEL061C, strain CIN8, stronger effect = lower value 1.01 | locus YER015W, strain faa2, stronger effect = lower value 0.995 | locus YER016W, strain bim1, stronger effect = lower value 0.999 | locus YER110C, stronger effect = lower value 0.976 | locus YER111C, strain swi4, stronger effect = lower value 0.991 | locus YER155C, strain BEM2 (second series), stronger effect = lower value 0.986 | locus YER155C, strain BEM2, stronger effect = lower value 0.997 | locus YER167W, strain BCK2, stronger effect = lower value 1 | locus YFR010W, strain ubp6, stronger effect = lower value 1 | locus YGL078C, strain dbp3, stronger effect = lower value 0.989 | locus YGL086W, strain mad1, stronger effect = lower value 0.943 | locus YGL167C, strain pmr1, stronger effect = lower value 1.01 | locus YGL173C, strain kem1, stronger effect = lower value 1.02 | locus YGL227W, strain vid30, stronger effect = lower value 0.994 | locus YGL240W, strain doc1, stronger effect = lower value 0.987 | locus YGL248W, strain PDE1, stronger effect = lower value 1.02 | locus YGL253W, strain hxk2, stronger effect = lower value 1.01 | locus YGR078C, strain PAC10, stronger effect = lower value 1 | locus YGR135W, strain pre9, stronger effect = lower value 1 | locus YGR229C, strain SMI1, stronger effect = lower value 1.03 | locus YGR252W, strain gcn5, stronger effect = lower value 1.14 | locus YHR013C, strain ard1, stronger effect = lower value 1.03 | locus YHR027C, strain rpn1, stronger effect = lower value 1 | locus YHR030C, strain SLT2, stronger effect = lower value 0.992 and 1.04 | locus YHR079C, strain IRE1 (second series), stronger effect = lower value 0.979 | locus YHR079C, strain IRE1, stronger effect = lower value 1.06 | locus YHR094C, strain hxt1, stronger effect = lower value 0.998 | locus YHR129C, strain ARP1, stronger effect = lower value 1 | locus YHR142W, strain chs7, stronger effect = lower value 1 | locus YHR200W, strain rpn10, stronger effect = lower value 0.979 | locus YIL066C, strain RNR3, stronger effect = lower value 1.01 | locus YIL073C, strain SPO22, stronger effect = lower value 0.986 | locus YIL125W, strain kgd1, stronger effect = lower value 0.985 | locus YIR030C, strain dcg1, stronger effect = lower value 0.996 | locus YJL092W, strain hpr5, stronger effect = lower value 1 | locus YJL095W, strain BCK1 (second series), stronger effect = lower value 1 | locus YJL095W, strain BCK1, stronger effect = lower value 1.04 and 1 | locus YJL115W, strain asf1, stronger effect = lower value 0.999 | locus YJL129C, strain trk1, stronger effect = lower value 0.986 | locus YJL134W, strain LCB3, stronger effect = lower value 1 | locus YJL154C, strain vps35, stronger effect = lower value 1.01 | locus YJL164C, strain tpk1, stronger effect = lower value 1 | locus YJL166W, strain qcr8, stronger effect = lower value 0.972 | locus YJL168C, strain set2, stronger effect = lower value 0.978 | locus YJL187C, strain SWE1 (second series), stronger effect = lower value 1 | locus YJL187C, strain SWE1, stronger effect = lower value 1 | locus YJR043C, strain POL32, stronger effect = lower value 1.01 | locus YJR066W, strain TOR1, stronger effect = lower value 1.01 | locus YJR075W, strain HOC1, stronger effect = lower value 0.995 | locus YKL009W, strain mrt4, stronger effect = lower value 1.01 | locus YKL068W, stronger effect = lower value 0.987 | locus YKL085W, strain MDH1 (second series), stronger effect = lower value 0.978 | locus YKL085W, strain MDH1, stronger effect = lower value 0.978 | locus YKL160W, strain elf1, stronger effect = lower value 0.961 | locus YKL190W, strain CNB1, stronger effect = lower value 1 | locus YKR001C, strain vps1, stronger effect = lower value 0.999 | locus YKR026C, strain gcn3, stronger effect = lower value 0.997 | locus YKR091W, strain srl3, stronger effect = lower value 0.992 | locus YLL001W, strain dnm1, stronger effect = lower value 0.973 | locus YLL026W, stronger effect = lower value 1 | locus YLL041C, strain sdh2, stronger effect = lower value 0.994 | locus YLR027C, strain aat2, stronger effect = lower value 0.994 | locus YLR039C, strain RIC1, stronger effect = lower value 1.05 | locus YLR058C, strain SHM2, stronger effect = lower value 1.01 | locus YLR102C, strain apc9, stronger effect = lower value 0.984 | locus YLR113W, strain HOG1, stronger effect = lower value 0.991 | locus YLR221C, strain rsa3, stronger effect = lower value 0.971 | locus YLR258W, strain gsy2, stronger effect = lower value 0.981 | locus YLR262C, strain YPT6 (second series), stronger effect = lower value 0.985 | locus YLR262C, strain YPT6, stronger effect = lower value 1.08 | locus YLR268W, strain sec22, stronger effect = lower value 0.968 | locus YLR320W, strain mms22, stronger effect = lower value 0.964 | locus YLR330W, strain CHS5, stronger effect = lower value 0.984 | locus YLR342W, strain FKS1 (second series), stronger effect = lower value 1.04 | locus YLR342W, strain FKS1, stronger effect = lower value 0.995 | locus YLR357W, strain rsc2, stronger effect = lower value 0.986 | locus YLR370C, strain arc18, stronger effect = lower value 0.992 | locus YLR371W, strain rom2, stronger effect = lower value 0.973 | locus YLR384C, strain iki3, stronger effect = lower value 1 | locus YLR418C, strain cdc73, stronger effect = lower value 1.04 | locus YML016C, strain PPZ1, stronger effect = lower value 0.997 | locus YML032C, strain rad52, stronger effect = lower value 1.03 | locus YML120C, strain ndi1, stronger effect = lower value 0.99 | locus YML124C, strain tub3, stronger effect = lower value 0.988 | locus YMR058W, strain fet3, stronger effect = lower value 1 | locus YMR078C, strain ctf18, stronger effect = lower value 0.954 | locus YMR125W, strain sto1, stronger effect = lower value 0.97 | locus YMR129W, stronger effect = lower value 1.01 | locus YMR205C, strain PFK2, stronger effect = lower value 0.952 | locus YMR223W, strain ubp8, stronger effect = lower value 1.01 | locus YMR231W, strain pep5, stronger effect = lower value 1 | locus YMR263W, strain SAP30, stronger effect = lower value 0.996 | locus YMR307W, strain GAS1, stronger effect = lower value 1.18 | locus YNL067W, strain RPL9B, stronger effect = lower value 1 | locus YNL071W, strain lat1, stronger effect = lower value 1 | locus YNL183C, strain NPR1, stronger effect = lower value 1 | locus YNL209W, strain ssb2, stronger effect = lower value 1 | locus YNL233W, strain BNI4, stronger effect = lower value 1 | locus YNL248C, strain rpa49, stronger effect = lower value 0.982 | locus YNL250W, strain rad50, stronger effect = lower value 0.939 | locus YNL271C, strain bni1, stronger effect = lower value 0.989 | locus YNL298W, strain CLA4, stronger effect = lower value 1 | locus YNL307C, strain MCK1, stronger effect = lower value 0.979 | locus YNL322C, strain KRE1 (second series), stronger effect = lower value 0.989 | locus YNR049C, strain mso1, stronger effect = lower value 0.997 | locus YNR052C, strain pop2, stronger effect = lower value 0.997 | locus YOL012C, strain htz1 1.13 | locus YOL147C, strain pex11, stronger effect = lower value 0.988 | locus YOR001W, strain rrp6, stronger effect = lower value 1 | locus YOR061W, strain CKA2, stronger effect = lower value 1.01 | locus YOR069W, strain VPS5, stronger effect = lower value 0.995 | locus YOR070C, strain gyp1, stronger effect = lower value 0.999 | locus YOR080W, strain dia2, stronger effect = lower value 0.997 | locus YOR083W, strain WHI5, stronger effect = lower value 0.958 | locus YOR106W, strain vam3, stronger effect = lower value 0.989 | locus YOR136W, strain idh2, stronger effect = lower value 0.991 | locus YOR144C, strain elg1, stronger effect = lower value 0.993 | locus YOR184W, strain ser1, stronger effect = lower value 1 | locus YOR231W, strain MKK1, stronger effect = lower value 1.03 | locus YOR265W, strain rbl2, stronger effect = lower value 0.999 | locus YOR270C, strain vph1, stronger effect = lower value 1.02 | locus YOR290C, strain snf2, stronger effect = lower value 0.98 | locus YOR316C, strain cot1, stronger effect = lower value 0.996 | locus YPL051W, strain arl3, stronger effect = lower value 0.977 | locus YPL055C, strain LGE1, stronger effect = lower value 1.01 | locus YPL078C, strain atp4, stronger effect = lower value 0.965 | locus YPL106C, strain sse1, stronger effect = lower value 0.948 | locus YPL240C, strain hsp82, stronger effect = lower value 0.996 | locus YPL256C, strain CLN2, stronger effect = lower value 1.05 | locus YPR119W, strain clb2, stronger effect = lower value 0.981 | locus YPR141C, strain kar3, stronger effect = lower value 0.977 | locus YPR163C, strain tif3, stronger effect = lower value 0.984 | locus YPR167C, strain met16, stronger effect = lower value 0.995 | strain wtn01, stronger effect = lower value 0.948
